A selection: hits, their analogues and other compounds. The true share with any hit is near 21%.
CYP2C9 act: activators of human CYP2C9; P11712; recombinant CYP2C9, luciferin-H conversion, luminescence; hits give high values; factor 1 = untreated enzyme, 0 = blocked; activation factor at 5 µM; hit rate 1.4% among 96,000; AID 1024;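 active means activation factor of 2 or more for CYP2C9 at a 5 µM dose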
Target sequence (P11712 whole entry, looked up): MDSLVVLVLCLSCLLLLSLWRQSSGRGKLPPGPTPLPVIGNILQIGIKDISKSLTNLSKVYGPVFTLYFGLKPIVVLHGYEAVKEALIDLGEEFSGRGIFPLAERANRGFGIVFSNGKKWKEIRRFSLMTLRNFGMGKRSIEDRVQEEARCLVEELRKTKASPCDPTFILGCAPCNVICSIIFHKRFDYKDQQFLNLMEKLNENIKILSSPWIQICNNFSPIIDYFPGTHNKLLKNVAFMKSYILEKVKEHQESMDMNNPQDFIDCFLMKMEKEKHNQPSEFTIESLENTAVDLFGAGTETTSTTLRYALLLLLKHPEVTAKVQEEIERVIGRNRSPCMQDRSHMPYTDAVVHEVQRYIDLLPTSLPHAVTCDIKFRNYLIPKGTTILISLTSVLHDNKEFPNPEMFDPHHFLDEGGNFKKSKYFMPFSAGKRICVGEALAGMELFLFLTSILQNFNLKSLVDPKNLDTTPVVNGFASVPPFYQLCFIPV
MRP resist rev: MRP-mediated drug resistance reversal; H69AR cells + 2 uM doxorubicin, CellTiter-Glo, 72 h; differential viability (reversal), % at 10 µM; hit rate 0.04% among 85,000; AID 602;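 active means viability drop by adding the cancer drug above about 55%, with treated viability meeting a 40% cutoff, limit read from the data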;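 further: larger differential means the compound sensitizes cells more to doxorubicin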
CYP2C19 inhib: human CYP2C19 inhibition. P33261. CYP2C19 Supersomes, luciferin-H EGE luminescence, 30 min. inhibition, % at 5 µM. hit rate 21% among 96,000;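 active means CYP2C19 inhibition above a set limit at 5 µM in the primary screen, cut at about 50% in these data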
MRP1 act: activates MRP-1; H69AR cells + doxorubicin, viability rescue, CellTiter-Glo; viability increase, % at 10 µM; hit rate 0.61% among 140,000; AID 799;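 active means viability gain under doxorubicin at or above a set limit, the compound median plus 3 SD, cut at about 4.7% in these data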;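 further: MRP-1 overexpressing cells given doxorubicin 25 µM after compound pretreatment; 18-22 h compound pretreatment then 72 h with doxorubicin before readout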
CYP2C19 act: activators of human cytochrome P450 2C19; P33261; recombinant CYP2C19, luciferin-H EGE luminescence; hits give high values; 0 = fully inhibited enzyme, 1 = untreated enzyme; activation factor at 5 µM; 96,000 tested, under 10 active;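 active means activation factor of at least 2 at 5 µM in the primary screen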
CYP2C9 inhib: blocks human cytochrome P450 2C9; P11712; CYP2C9 Supersomes, luciferin-H conversion, luminescence; inhibition, % at 5 µM; hit rate 20% among 96,000;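 active means blocking of liver enzyme CYP2C9 beyond about 50% at 5 µM, limit read from the data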
Each line names hits and unclear results; the compound was inactive in the other large screens.

C=CCN=C1SC(C)C(=O)N1S(=O)(=O)c1ccccc1 (stereo not drawn)	CYP2C19 inhib 73
O=c1c2cnn(-c3ccccc3)c2ncn1Cc1cccnc1	none
O=C(c1cccn(Cc2ccc(Cl)c(Cl)c2)c1=O)N1CCOCC1	none (no result: MRP resist rev)
O=C(COc1ccc(Cl)cc1)N1CCCCC1	none
CCOC(=O)c1cc(-c2ccccc2)n(CC(=O)Nc2ccc(OC)cc2)c1C	none (no result: CYP2C9 act, MRP resist rev, CYP2C19 inhib, CYP2C19 act, CYP2C9 inhib)
O=C(CCn1c(=O)[nH]c2ccsc2c1=O)Nc1ccc(F)c(F)c1	CYP2C9 inhib 55 (no result: MRP resist rev)
CCCCC(=O)NC(Nc1nc(C2CC2)cs1)(C(=O)OCC)C(F)(F)F (stereo not drawn)	CYP2C19 inhib 62.6
COc1ccc(C2Oc3ccccc3C3=C2C(c2cccs2)n2ncnc2N3)cc1 (stereo not drawn)	CYP2C9 inhib 67
Cc1ccc(N(CC(=O)N/N=C/c2cc(C)n(-c3ccccc3)c2C)S(C)(=O)=O)c(C)c1	none (no result: MRP resist rev)
COc1ccc(CCc2nc(C)ccc2O)cc1	CYP2C19 inhib 83, CYP2C9 inhib 66 (no result: MRP resist rev)
FC(F)(F)c1cc(-c2ccccc2)nc(N2CCCCCC2)n1	none
CC(=O)c1c(C)[nH]c(C(=O)Nc2ccc(C)c(C)c2)c1C	CYP2C9 inhib 64.7
Clc1cc(Cl)cc(Nc2ncn[nH]2)c1	CYP2C19 inhib 50 (no result: MRP resist rev)
COc1ccc(NS(=O)(=O)c2cccc(NC(=O)CCC(=O)c3ccc(Cl)cc3)c2)cc1	none (no result: CYP2C9 act, MRP resist rev, CYP2C19 inhib, CYP2C19 act, CYP2C9 inhib)
CC(C)Nc1nc(Oc2cccc(Cl)c2Cl)cc(C(F)(F)F)n1	CYP2C19 inhib 71 (no result: MRP resist rev)
COc1ccc(CC(=O)Nc2cccc(-c3nnc(-c4ccccc4)o3)c2)cc1OC	CYP2C19 inhib 85.0, CYP2C9 inhib 77.8
O=C(c1ccccc1F)N1CCN(c2ncccn2)CC1	none
C=CCn1c(SCc2cccc3ccccc23)nnc1-c1cccnc1	CYP2C19 inhib 89
CCOc1ccc(S(=O)(=O)NCCCN2CCOCC2)c2ccccc12	CYP2C19 inhib 60
Cc1ccc(S(=O)(=O)Nc2cc(-c3nn(C)c(=O)c4ccccc34)ccc2N2CCOCC2)cc1	CYP2C19 inhib 93.0, CYP2C9 inhib 94.5
CC(C)CNC(=O)c1cccc(NC(=O)c2ccc(Cl)c([N+](=O)[O-])c2)c1	none (no result: CYP2C9 act, MRP resist rev, CYP2C19 inhib, CYP2C19 act, CYP2C9 inhib)
COc1ccc(Cn2nnnc2C(CC(C)C)N2CCN(c3ccccc3)CC2)cc1 (stereo not drawn)	CYP2C19 inhib 74.5, CYP2C9 inhib 64.9
O=C(CCn1cccc1)Nc1cccc(F)c1	CYP2C19 inhib 50.0
Cc1ccc(NC(=O)C(C)OC(=O)CCNS(=O)(=O)c2ccc(C)cc2)cc1 (stereo not drawn)	none (no result: CYP2C9 act, MRP resist rev, CYP2C19 inhib, CYP2C19 act, CYP2C9 inhib)
COC(=O)c1ccc(OCC(=O)c2ccccc2)cc1	CYP2C19 inhib 75
NC(=O)COC(=O)c1ccc(Oc2ccccc2)cc1	CYP2C19 inhib 55
CCC(C)[C@H](N)c1nnc(SCC(=O)c2ccc(Cl)cc2)o1 (stereo partly drawn)	CYP2C19 inhib 100, CYP2C9 inhib 71
O=C(CC1Sc2ccccc2NC1=O)Nc1cccnc1 (stereo not drawn)	none (no result: CYP2C9 act, MRP resist rev, CYP2C19 inhib, CYP2C19 act, CYP2C9 inhib)
O=C(Nc1ccc2c(c1)OCO2)c1c(F)c(F)c(F)c(F)c1F	none
O=C(N/N=C\c1cc(Cl)ccc1O)c1ccc(S(=O)(=O)N2CCCCC2)cc1	none (no result: CYP2C9 act, MRP resist rev, CYP2C19 inhib, CYP2C19 act, CYP2C9 inhib)
Cc1ccccc1-n1c(SCc2c(C)noc2C)nnc1-c1c[nH]c2ccccc12	none
COc1cc(NC(=O)CN2C(=O)NC(c3ccccc3)(c3ccccc3)C2=O)c(C)cc1[N+](=O)[O-]	none (no result: CYP2C9 act, MRP resist rev, CYP2C19 inhib, CYP2C19 act, CYP2C9 inhib)
CC(C)(C)C(=O)NC(=S)Nc1ccc(F)cc1	none (no result: CYP2C9 act, MRP resist rev, CYP2C19 inhib, CYP2C19 act, CYP2C9 inhib)
C=CCSc1nnc(CSc2nc3sc4c(c3c(=O)[nH]2)CCCC4)n1-c1ccccc1	CYP2C9 inhib 67
CCn1c(CSc2nnc(-c3ccoc3C)n2C)nc2cc(S(=O)(=O)N(C)C)ccc21	none (no result: CYP2C9 act, CYP2C19 inhib, CYP2C19 act, CYP2C9 inhib)
CCN(CC)S(=O)(=O)c1ccc(OC(C)C)c(NC(=O)c2c3c(nc4ccccc24)CCN(Cc2ccccc2)C3)c1	none (no result: CYP2C9 act, MRP resist rev, CYP2C19 inhib, CYP2C19 act, CYP2C9 inhib)
ON=Cc1cccn1-c1ccccc1	none
COc1ccccc1NS(=O)(=O)c1cccc(C(=O)N/N=C/c2cn(-c3ccccc3)nc2-c2ccccc2)c1	none (no result: CYP2C9 act, MRP resist rev, CYP2C19 inhib, CYP2C19 act, CYP2C9 inhib)
COc1ccc2nc(NC(=O)C3CCCN(S(=O)(=O)c4cccc5nsnc45)C3)sc2c1 (stereo not drawn)	CYP2C19 inhib 78, CYP2C9 inhib 86
CN(C(=O)CSc1nnc(Nc2ccccc2)s1)c1c(N)n(Cc2ccccc2)c(=O)[nH]c1=O	CYP2C9 inhib 64 (no result: MRP resist rev)
Cc1nc(-c2c(-c3ccc(O)cc3O)noc2C(F)(F)F)cs1	CYP2C19 inhib 71
COc1cccc(/C=N/NC(=O)c2csc(-n3nc(C)cc3C(F)(F)F)n2)c1	none (no result: MRP resist rev)
O=C(CSc1nc(C2CC2)nc2ccccc12)N1c2ccccc2Sc2ccccc21	CYP2C9 inhib 97 (no result: MRP resist rev)
CC(C)n1c(=S)[nH]c2c1c(=O)[nH]c(=O)n2C	none (no result: MRP resist rev)
CC1CCN(C(=O)CSc2nc3c(cnn3-c3ccccc3)c(=O)[nH]2)CC1	none
COC(=O)c1ccc(Cl)c(NC(=O)CN(c2ccc3c(c2)OCO3)S(C)(=O)=O)c1	CYP2C19 inhib 89.7, CYP2C9 inhib 86.8 (no result: MRP resist rev)
CC(=O)c1cc(C)ccc1OC(=O)CCN1C(=O)C2C3c4ccccc4C(c4ccccc43)C2C1=O (stereo not drawn)	none (no result: MRP resist rev)
CCN1C(=O)[C@H]2[C@H]3[C@H](O)[C@H](O)C/C(=N\OC[C@@H](C)[C@H](OCc4ccccc4)C(C)C)[C@@H]3CC[C@H]2C1=O	none (no result: CYP2C9 act, MRP resist rev, CYP2C19 inhib, CYP2C19 act, CYP2C9 inhib)
O=C(CN1CCc2ccccc2C1)NCc1ccco1	CYP2C19 inhib 93 (no result: MRP resist rev)
CN(C)CCSc1nc(N)c2c3c(sc2n1)CN(C)CC3	none
CC(=O)c1c(C)[nH]c(C(=O)Nc2ccc3c(c2)OCCO3)c1C	none
CCCCn1nnnc1NCc1ccc(N(CC)CC)cc1	CYP2C19 inhib 74
CCCOc1ccc(-c2csc(NC(=O)CN3C(=O)CCC3=O)n2)cc1	none (no result: CYP2C9 act, MRP resist rev, CYP2C19 inhib, CYP2C19 act, CYP2C9 inhib)
CC1Cc2ccccc2N1C(=O)CCS(=O)(=O)c1cccs1 (stereo not drawn)	CYP2C19 inhib 52
COc1ccc(CC(=O)Nc2cccc(-c3nnc(-c4cccc(C)c4)o3)c2)cc1OC	CYP2C19 inhib 98.4, CYP2C9 inhib 88.3
COC(CN1C(=O)C(O)=C(C(C)=O)C1c1ccccn1)OC (stereo not drawn)	none
CCSc1nnc(NC(=O)CN(C)S(=O)(=O)c2ccc(F)cc2)s1	CYP2C19 inhib 81, CYP2C9 inhib 75
O=C(CN1CCC(n2nnc3cc(F)ccc32)CC1)Nc1ccccc1N1CCOCC1	CYP2C19 inhib 96, CYP2C9 inhib 85
O=C(c1ccccc1Br)N1CCN(c2ccccc2)CC1	CYP2C19 inhib 60
COc1ccc(S(=O)(=O)N2CCCC(C(=O)NCc3ccncc3)C2)cc1Cl (stereo not drawn)	CYP2C19 inhib 100, CYP2C9 inhib 98
Cc1ccc(SCc2noc(C(=O)NC(C)C)c2C(=O)O)cc1C	CYP2C9 inhib 80.3 (no result: MRP resist rev)
Cc1onc(-c2ccccc2)c1C(=O)Nc1sc2c(c1C#N)CCC2	CYP2C9 inhib 68
Cc1cc(-c2cc(-c3ccc(Cl)cc3)nc(N)c2C#N)co1	CYP2C19 inhib 83.0, CYP2C9 inhib 69.0
Cc1ccc(C(=O)NCCCn2ccnc2)o1	CYP2C19 inhib 72
N#CC1=C(N)N(c2ncn[nH]2)C2=C(C(=O)CCC2)C1c1ccc(F)cc1 (stereo not drawn)	none (no result: CYP2C9 act, MRP resist rev, CYP2C19 inhib, CYP2C19 act, CYP2C9 inhib)
O=C(NC1CCCC1)C(c1cccs1)N(CC1CCCO1)C(=O)Cc1cccs1 (stereo not drawn)	none
COC(=O)c1cccc(NC(=O)C(C)N2C(=O)c3ccccc3C2=O)c1 (stereo not drawn)	CYP2C9 inhib 98.5

Compound activity from PubChem BioAssay.
